Records with an inconclusive call do not appear. The source made the active and inactive calls. Calls follow the shape of the dose curve; as a rule, active = well fitted cell-killing curve with a large enough effect; inconclusive = small, poorly fitted or top-dose-only effect; inactive = flat fitted curve, though single readings scatter.
Experiment: Vero cells viability qHTS for Zika virus inhibitors (AID 1347167)
Details: cytotoxicity counter-screen (Zika); series mostly up to 45.9 µM; activity change, negative = cytotoxicity: at the top concentration
Excerpt: Avindra Nath, Ph.D., National Institute of Neurological Disorders and Stroke (NINDS), Bethesda, MD
Radhakrishnan Padmanabhan, Ph.D., Georgetown University (GU), Washington D.C.
Zika Virus causes congenital defects, including microcephaly and is associated with Guillain-Barre syndrome, eningoencephalitis and myelitis in infected adult. […] Using a target-based approach, we hope to establish a screening paradigm to uncover novel, cell-active NS2B-NS3 protease (Zika Virus) specific inhibitors from NCATS' collection of small molecules using qHTS.
Four assay panel was created to identify potential Zika Virus inhibitors. Namely, (1) GU unlinked NS2B-NS3 AMC tagged protease qHTS, (2) GU unlinked NS2B-NS3 Rhodamine tagged protease qHTS, (3) NINDS linked NS2B-NS3 AMC tagged protease qHTS, (4) NINDS linked NS2B-NS3 Rhodamine tagged protease qHTS. Identified inhibitors were screened against the Vero and HepG2 cell viability assays using CellTiter Glo to exclude cytotoxic compounds.
Early Translation Branch (ETB)
National Center for Advancing Translational Sciences (NCATS), Rockville, MD
National Institute of Health (NIH), Bethesda, Maryland
Vero and HepG2 Cell Viability Assay:
Vero and HepG2 cell cytotoxicity were determined using a luminescent readout with CellTiter Glo reagent (Promega, Madison, WI), which is based on measuring the ATP content within cells. Briefly, 4 microL of Vero or HepG2 cells at 2.5 x 10^5 cells/mL in DMEM containing 4% FBS were dispensed into 1536-well solid bottom tissue treated white plate using a Multidrop Combi dispenser (Thermo Scientific). Plates were incubated at 37 degrees C, 95% humidity, and 5% CO2 overnight to allow for cell attachment. Compounds were dissolved in DMSO at different concentrations and transferred via pintool (Wako Automation), for a final concentration of 0.029 µM - 57 microM. Plates were again incubated for 24 to 48 hours, followed by a 2 microL addition of CellTiter Glo. Finally, plates were incubated for 30 minutes at 37 degrees C and 5% CO2 before being read on a ViewLux (Perkin Elmer) for luminescence.
% is scaled to controls: 0 for no effect and ±100 for the full control effect.

SMILES | activity change, negative = cytotoxicity
CC1(C)CCC(C)(C)c2cc(C3(c4ccc(C(=O)O)cc4)OCCO3)ccc21 | 1.88% (inactive)
COc1ccc(Cl)c(Nc2nc3ccccc3nc2NS(=O)(=O)c2cccc(NC(=O)C(C)(C)N)c2)c1 | -3.74% (inactive)
CC1=C(C(=O)OCc2ccccc2)C(c2ccc(-c3ccccc3)cc2)NC(=O)N1CCCCCC(=O)O (configuration not stated) | -2.11% (inactive)
C=C[C@H]1[C@H](O[C@@H]2O[C@H](CO)[C@@H](O)[C@H](O)[C@H]2O)OC=C(C(=O)OC)[C@H]1CCOC(=O)c1cc(O)c(O)c(O)c1 | -4.11% [at 26.9 µM] (inactive)
CC1(C)CC[C@]2(C(=O)O)CC[C@]3(C)C(=CCC4[C@@]5(C)C[C@@H](O)[C@H](O)C(C)(C)C5CC[C@]43C)C2C1 (some centres not stated) | -4.37% [at 26.9 µM] (inactive)
N#CC(c1ccnc(OCc2ccc(CN3CCOCC3)cc2)n1)c1nc2ccccc2s1 (configuration not stated) | -1.41% (inactive)
CCCCCCOc1cc2c(cc1N(C)c1ncc(C(=O)O)cn1)C(C)(C)CCC2(C)C | -2.12% (inactive)
O=C(O)Cc1ccc2oc(-c3ccc(NC(=O)/C=C/c4ccc(Br)cc4)c(F)c3)nc2c1 | -7.26% (inactive)
CC1(C)CC2=C3C=CC4C5(C)CCC(O)C(C)(C)C5CCC4(C)C3(C)CCC2(C)C(O)C1 (configuration not stated) | -4.55% [at 26.9 µM] (inactive)
CC(C)c1cccc2c(-c3ccccc3)cc(-c3ccc(-c4ccc(C(=O)O)cc4)[nH]3)nc12 | 0.923% (inactive)
O=C(Nc1ccc(S(=O)(=O)Nc2nccs2)cc1)C(c1ccccc1)c1ccccc1 | -2.44% (inactive)
C=CC/C=C\C/C=C\CCCCCCCc1cccc(O)c1C(=O)O | -2.93% [at 26.9 µM] (inactive)
O=C(N/N=C/c1ccc(O)c(O)c1)c1cc2ccccc2cc1O | -4.16% [at 15.3 µM] (inactive)
COc1cc(Nc2nc3ccccc3nc2NS(=O)(=O)c2ccc(NC(=O)c3ccc(OC)c(C)c3)cc2)cc(OC)c1 | -5.99% (inactive)
CCc1c(-c2ccccc2)c(-c2ccccc2)nn1-c1ccccc1-c1cccc(OCC(=O)O)c1 | -3.38% (inactive)
COc1ccc(C(=O)n2c(C)c(Cc3cccc(O[C@@H](C)C(=O)O)c3)c3cc(OC(F)(F)F)ccc32)cc1 | -0.524% (inactive)
Nc1ncnc2c([C@@H]3N[C@H](CO)[C@@H](O)[C@H]3O)c[nH]c12 | -6.91% (inactive)
